Hits are enriched below; roughly 19% of the tested compounds scored in any of these assays.
HT1080 IDH1KD tx: HT-1080 IDH1 knockdown cell toxicity (counter line) | hit rate 2% among 360,000 | Potency, µM (doses to about 46.1 µM), most hits filed as cytotoxic | HT-1080 IDH1 knockdown viability, ATP luminescence, 48 h
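Using the IDH1-knockdown HT-1080 line run in the same batch and compound series as the NT line, viability after 48 h at 37 °C was determined by CellTiter-Glo luminescence and expressed as % activity.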
TDP1 cell noCPT: qHTS for Inhibitors of human tyrosyl-DNA phosphodiesterase 1 (TDP1): qHTS in cells in absence of CPT; hit rate 15% among 420,000; Potency, µM (titrated, usually from 46.2 µM), actives largely listed as inhibitors; AID 686978, 2013; DT40 Tdp1-/- hTDP1 cells, no CPT, ATP luminescence, 48 h; also: nearly all actives have a fitted effect of over 55% in size
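No-CPT arm: Tdp1-/-;hTDP1 DT40 cells (400/well) plus compounds, incubated ≥48 hr at 37 °C. Readout CellTiter-Glo luminescence.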
TDP1 cell CPT: growth inhibition of DT40 Tdp1-/-;hTDP1 cells with camptothecin (screen for TDP1 inhibitors) | Potency, µM (titrated, usually from 46.2 µM), most hits filed as inhibitors | AID 686979 | chicken DT40 Tdp1-/-;hTDP1 cells + 20 nM CPT, ATP luminescence, 48 h | hit rate 12% among 420,000; also: nearly all actives have a fitted effect of over 55% in size
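Chicken DT40 Tdp1-/- cells stably complemented with human TDP1 were seeded at 400 cells/well in medium containing 20 nM camptothecin, exposed to pin-transferred compounds, and grown at 37 °C for at least 48 hr. Viability was read as ATP luminescence.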
HT1080-NT tox: kills 2HG-producing HT-1080-NT fibrosarcoma cells | HT-1080-NT fibrosarcoma viability, CellTiter-Glo ATP luminescence, 48 h | Potency, µM (highest dose often 46.1 µM), usual class: cytotoxic | hit rate 1.6% among 360,000;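 also: NT is the 2HG producing partner of a matched IDH1 knockdown line; nearly all actives have a fitted effect of over 55% in size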
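Viability of the 2HG-overproducing fibrosarcoma line after 48 hours of compound exposure at 37 degrees C was determined by luminescence with CellTiter-Glo, and concentration-effect curves were then fitted and categorized.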
IL-1B inflam inh: inhibitors of inflammasome signaling (IL-1 beta secretion) | THP-1 LPS/ATP IL-1B secretion, AlphaLISA, 16 h; active compounds read low | activity change, % at 57.5 µM | hit rate 4.7% among 360,000 | AID 743279; in the data active = activity change below about -50%; inconclusive = mostly about -30% to -49%
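Secreted IL-1B measured by AlphaLISA bead assay after 16 h compound exposure of THP-1 cells; compounds (final up to 57.5 uM) added 1 h before LPS (250 ng/mL) and ATP (1.25 mM) stimulation; lower signal means less secretion.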
A number is an active result; n = inactive; u = inconclusive; x = no result shown; [ ] = remark or other dose. Unless noted, calls follow the shape of the dose curve; as a rule, active = well fitted curve in the direction sought with a large enough effect; inconclusive = small, poorly fitted or top-dose-only effect, or another doubt; inactive = no such curve, though single readings can be large; an effect the other way counts as inactive or inconclusive.

SMILES	HT1080 IDH1KD tx	TDP1 cell noCPT	TDP1 cell CPT	HT1080-NT tox	IL-1B inflam inh
Cc1ccc(C)c(NC(=O)CN(C)S(=O)(=O)c2ccccc2)c1	n	n	n	n	n
Cc1ccc(NC(=O)C2CCN(C(=O)N3CCOc4ccccc43)CC2)cc1	n	u	u	n	n
CCN(CC)CCCNC(=O)c1ccc2c(c1)sc1nc(-c3ccc(C)cc3)cn12	x	2.3µM	2.3µM	x	x
C#CCOCCOCCOCCNc1nc(N2CCN(C(=O)CCCCCCCCCCNC(=O)[C@H](CCC(=O)O)n3cc(CCCCCN)nn3)CC2)nc(N2CCN(C(=O)CCCCCCCCCCNC(=O)[C@@H]([C@H](C)O)n3cc(C)nn3)CC2)n1	n	n	n	n	u
CN(C)CC(=O)Nc1nc(-c2ccccc2)cs1	n	u	n	n	n
CCOC(=O)c1ccc(NS(=O)(=O)c2c(C)[nH]c(C)c2C(=O)N2CCCCC2)cc1	n	n	u	n	n
Clc1ccc(-c2csc(N/N=C\c3cccnc3)n2)cc1	n	15µM	u	n	n
O=C(Nc1ccc(Cl)cc1)/C(=C/c1cccc(O)c1)c1nc2ccccc2s1	4.1µM	4.6µM	5.2µM	4.6µM	-101
COc1cccc(-c2cc(C(=O)N3CC4(C)CC3CC(C)(C)C4)no2)c1 (configuration not stated)	u	21µM	u	n	n
COC(=O)CN1C(=O)C(C)(C)c2cc(S(=O)(=O)Nc3ccc(Br)cc3F)ccc21	x	n	n	x	x
NS(=O)(=O)c1ccc(CCNC(c2ccccc2)c2ccccc2)cc1	n	23.1µM	u	n	n
COc1ccc(CNC(=S)Nc2ccc3nc(N4CCN(C)CC4)cc(C)c3c2)cc1	u	u	u	16µM	-101
Cc1cc(C)nc(NC(=O)/C=C/c2ccccc2Cl)c1	n	u	n	n	u
Cc1cccc(C)c1NC(=O)CSc1ncnc2[nH]ncc12	n	n	n	n	n
CC1CC(=O)Nc2ccccc2N1S(=O)(=O)c1cccc(Cl)c1 (configuration not stated)	n	u	u	n	n
O=C(CN1C(=O)NC2(CCCCCCC2)C1=O)Nc1cccc(Br)c1	n	20.6µM	16.4µM	n	n
COCCCNc1ncnc2c1sc1nc(-c3ccco3)c3c(c12)CC(C)(C)OC3	u	14.6µM	u	u	n
CCC(=O)NC(=S)NNC(=O)c1ccc(O)cc1	n	u	n	n	n
Cc1ccc[n+](C(C)C(=O)c2ccc(-c3ccccc3)cc2)c1 (configuration not stated)	n	5.2µM	4.1µM	u	u
CC(=O)Nc1ccc(NC(=O)c2ccc(OCc3c(C)noc3C)cc2)cc1	n	n	n	n	n
Fc1ccc(-c2nc3c(-c4ccccc4)cnn3cc2CCN2CCOCC2)cc1	n	n	n	n	n
CCOC(=O)[C@]12CCCC=C1N(Cc1cccc3ccccc13)C(=O)[C@H](CC(=O)N1CCN(C(=O)c3ccco3)CC1)C2	n	u	u	u	n
O=S(=O)(Cc1ccccc1)N1CCCC(c2nc(-c3ccc(F)cc3)no2)C1 (configuration not stated)	n	18µM	n	n[9.24 µM]	n
Cc1cc2ccccc2n1CCNC(=O)C1CC1	n	n	15µM	n	n
CCc1ccc(NC(=O)C2CCCN(S(=O)(=O)c3cccc4cccnc34)C2)cc1 (configuration not stated)	x	16.4µM	18.4µM	x	x
SMILES	HT1080 IDH1KD tx	TDP1 cell noCPT	TDP1 cell CPT	HT1080-NT tox	IL-1B inflam inh
COc1ccc(-c2cn3c(n2)sc2cc(C(=O)NCCCN4CCN(C)CC4)ccc23)cc1	x	1.3µM	1.16µM	x	x
COc1ccc(NCc2cccn2-c2nnc(N3CCOCC3)s2)cc1OC	x	u	n	x	x
COCC(=O)N1C[C@H](C)[C@H](OC)CN(C)C(=O)c2cc(NC(=O)Nc3cccc(F)c3)ccc2OC[C@@H]1C	n	10µM	12µM	n	n
COc1cc(OC)c(/C=N/n2c(C)nnc2C)c(OC)c1	n	u	n	n	n
FC(F)(F)c1nnc2ccc(NCc3ccccc3)nn12	n	n	n	n	n
COc1ccc(Oc2ncc3nc(CCc4ccccc4)c(=O)n(C[C@H]4CCCO4)c3n2)cc1	x	n	u	x	x
COc1ccc(C(=O)Nc2nc(-c3ccc([N+](=O)[O-])cc3)c(-c3ccc(OC)cc3)s2)cc1	n	10µM	u	n	n
CCc1nc(SCC(=O)NCCc2ccccc2)c2oc3ccccc3c2n1	n	u	20.6µM	n	n
CCOC(=O)C1(CCc2ccccc2)CCN(Cc2c(O)cccc2OC)CC1	33µM	13µM	26µM	u	-92
COc1ccc(-n2c(SCc3nc(-c4ccc(C)cc4)no3)nnc2-c2ccncc2)cc1	x	n	n	x	x
COC(=O)c1ccc2c(=O)n3nc(Nc4ccc(F)cc4F)sc3nc2c1	x	n	n	x	x
O=C(COC(=O)c1ccc2ccccc2n1)NC1CCCCC1	n	n	n	n	n
Cc1cccc(COC[C@H](Cc2ccccc2)N2CCN(C(=O)c3ccc(Cl)c(Cl)c3)CCC2=O)c1	16.4µM	u	u	u	-65.3
CCC(C)(C)NC(=O)C(c1ccccc1Cl)N(C(=O)CCC(=O)Nc1cc(C)on1)c1ccc(NC(C)=O)cc1 (configuration not stated)	n	n	n	n	n
COc1cccc(CNC(=O)CSc2nnc3c(n2)[nH]c2ccc(C)cc23)c1	n	n	n	n	n
O=C(NCc1ccc2c(c1)OCO2)c1ccc2c(c1)N(Cc1c(F)cccc1Cl)C(=O)c1ccccc1S2	x	n	n	x	x
Cc1cccc(C)c1NC(=O)C(CCc1ccccc1)N1CCC(c2ccccc2)CC1 (configuration not stated)	n	18µM	16µM	n	n
COc1cc2c(cc1OC)C(COc1ccc(F)cc1)NCC2 (configuration not stated)	n	u	u	n	n
CCOc1ccc(C(=O)c2cn(Cc3ccc(OC)cc3)c3cc(OC)c(OC)cc3c2=O)cc1	x	18.4µM	u	x	x
Cc1ccc(C)n1-c1cccc(C(=O)Nc2ccccc2)c1	n	15µM	u	n	n

Bioassay records deposited in PubChem BioAssay by National Center for Advancing Translational Sciences (NCATS).
